EBI2 antag = EBI2 receptor antagonists, beta-arrestin recruitment, primary screen, cell-based, luminescence, 7a,25-OHC stimulation, uHTS; G-protein coupled receptor 183 (Homo sapiens), P32249; 7a,25-OHC stimulated; inhibition, % at 5 µM; 0.81% of 360,000 active; in the data active = inhibition above about 38%;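 note: enzyme fragment complementation signal reports receptor beta-arrestin coupling in cells; 0% = agonist plus DMSO wells and 100% = wells without agonist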
AHR act = AHR activators, primary screen, cell-based, luminescence, luciferase reporter, human; Aryl hydrocarbon receptor (Homo sapiens), P35869; AHR-responsive luciferase reporter cells; activation, % at 5 µM; 2.5% of 320,000 active; in the data active = activation above about 47%;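 note: 0% = vehicle wells and 100% = reference agonist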
SENP6 block = SENP6 protease inhibitors, primary screen, biochemical, luminescence, uHTS; Sentrin-specific protease 6 (Homo sapiens), Q9GZR1; Recombinant SENP6 catalytic domain, aminoluciferin luminescence; inhibition, % at 10 µM; 1.8% of 330,000 active;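 active = inhibition above about 50% at the single tested dose, limit read from the data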;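 note: plate controls were DMSO wells with enzyme for no effect and DMSO wells lacking enzyme for full effect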
SENP8 block-1 = human SENP8 protease inhibitors, primary screen, biochemical, fluorescence, Nedd8 protein substrate, uHTS; Sentrin-specific protease 8 (Homo sapiens), Q96LD8; recombinant SENP8; inhibition, % at 20 µM; 0.64% of 360,000 active; AID 602440, 2012; in the data active = inhibition mostly above about 40%, no sharp cut-off; inactive = mostly below about 27%
Target sequence (Q96LD8 whole entry, looked up): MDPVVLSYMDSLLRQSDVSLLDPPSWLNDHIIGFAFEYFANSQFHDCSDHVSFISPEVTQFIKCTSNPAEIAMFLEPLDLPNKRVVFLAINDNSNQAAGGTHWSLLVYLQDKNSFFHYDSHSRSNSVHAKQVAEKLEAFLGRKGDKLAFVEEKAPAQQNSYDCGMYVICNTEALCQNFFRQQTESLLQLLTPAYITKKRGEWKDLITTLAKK
SENP7 inh = SENP7 protease inhibitors, primary screen, biochemical, luminescence, uHTS; AID 434973, 2010; recombinant SENP7, Z-RLRGG-aminoluciferin luminescence, 40 min; 1.5% of 330,000 active; inhibition, % at 5 µM; Sentrin-specific protease 7 (Homo sapiens), Q9BQF6;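 active = inhibition above about 50% at the single test dose, limit read from the data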;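 note: plate controls were DMSO with enzyme for no effect and no enzyme buffer wells for full effect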
SENP8 block-2 = SENP8 protease inhibitors, primary screen, biochemical, luminescence; inhibition, % at 10 µM; purified SENP8, Z-RLRGG-aminoluciferin cleavage; AID 2540, 2010; 1.2% of 330,000 active; in the data active = inhibition above about 50%
EBI2 antag conf = EBI2 antagonist hit retest, beta-arrestin, confirmation, cell-based, single concentration, luminescence, 7a,25-OHC stimulation; 29% of 2,400 active; 7a,25-OHC antagonism; shares compounds with EBI2 antag; AID 651997, 2013; inhibition, % at 5 µM;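 active = inhibition of at least 50%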
EBI2 agonist = EBI2 agonist activity of antagonist hits, confirmation, counter-screen for EBI2 antagonist project, cell-based, single concentration, agonist mode, luminescence; shares compounds with EBI2 antag; 2,400 tested, under 10 active; activation, % at 5 µM; EBI2-expressing cells, 60 min; 0% vehicle, 100% 7α,25-dihydroxycholesterol control;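 active = activation of at least 50%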
bGal cs = E. coli beta-galactosidase enzyme inhibition, confirmation, counter-screen for EBI2 antagonist project, biochemical, luminescence, single concentration. inhibition, % at 5 µM. shares compounds with EBI2 antag. purified beta-galactosidase, luminescent Galacton Star, 15 min. 1% of 2,400 active;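 active = replicate-average signal at least 3 plate SD below neutral wells, shown as high inhibition, flagging enzyme-inhibiting false positives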;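 note: 0% = DMSO wells with enzyme and 100% = wells lacking enzyme; higher means stronger loss of beta-gal luminescence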
* = called active by the depositor; i = inactive; . = no result shown. This is a sample that favours compounds with a hit; in the whole collection about 5% have one here.

SMILES	EBI2 antag	AHR act	SENP6 block	SENP8 block-1	SENP7 inh	SENP8 block-2	EBI2 antag conf	EBI2 agonist	bGal cs
COc1ccc(CCNc2cc(-c3ccccc3)nc3ncnn23)cc1	45*	-6	-20	-106	-11	-6	20	0	6
Cc1cc(-c2ccc(Br)s2)nc(-n2cccc2)n1	-1	.	.	-464	.	.	.	.	.
O=C(c1ccc(-c2ccccc2)cc1)N1CCN(c2ccc3c(c2)C2CC3CCN2C(=O)OCc2ccccc2)CC1 (stereo unspecified)	54*	.	.	6	.	.	40	1	7
Cc1nc(CS(=O)(=O)c2ccc(Cl)cc2)cc(Sc2ccccc2Cl)n1	71*	1	-19	15	3	-1	47	0	3
COc1ccc(CCNc2cc(C)nc3c(-c4ccccc4)cnn23)cc1OC	1	8	9	-404	5	6	.	.	.
CCOC(=O)C1CCN(C(=O)COc2ccc(C(=O)c3ccccc3)cc2)CC1	-14	-1	-4	15	4	-5	.	.	.
COC(=O)c1ccc2nc(C3CCCCC3)c(Cc3ccccc3)n2c1	51*	.	.	-274	.	.	65*	-1	-17
CCOC(=O)C1CCN(C(=S)Nc2cccc(C)c2C)CC1	-12	-3	-4	10	0	0	.	.	.
Cc1ccc(C)c(CN2CCC(CNC(=O)Nc3ccc(Br)cc3F)CC2)c1	52*	.	-40	17	-1	4	11	1	1
Cc1nc(CS(=O)(=O)c2ccccc2)cc(Sc2ccc(Cl)cc2)n1	46*	11	-22	11	-3	4	29	-1	-11
CC(=O)Nc1cc(-c2ccccc2Cl)cn2c(-c3ccc(S(C)(=O)=O)cc3)cnc12	55*	.	.	i	.	.	25	2	3
COc1ccc(/C=C/C(=O)N2CCN(S(=O)(=O)c3ccccc3)CC2)cc1OC	46*	3	-15	-160	2	-5	20	1	4
CC(=O)c1cccc(Nc2cc(C)nc3ccccc23)c1	-2	18	16	-16	5	4	.	.	.
O=C(c1cc2cc(Cl)ccc2[nH]1)N1CCN(c2ccccn2)CC1	80*	20	15	14	0	1	67*	-2	-8
CCOC(=O)C1CCN(C(=O)COc2ccc(Br)cc2Br)CC1	44*	1	-17	12	-3	-8	15	1	7
COc1ccccc1CNc1nc(NC(C)C)nc2cc(-c3ccccc3)sc12	50*	.	.	-375	.	.	50*	-2	-8
CCCC(=O)n1nc(-c2ccc(Cl)cc2)nc1SC	80*	6	-10	18	-1	-10	40	1	9
CC(C)(C)Nc1ncnc2sc(-c3ccccc3)cc12	73*	6	-18	-300	-2	-8	40	5	9
COc1ccc(S(=O)(=O)Nc2c(C(=O)O)[nH]c3ccc(OC)cc23)c(OC)c1	5	24	16	-40	2	5	.	.	.

Compound activity as filed in PubChem BioAssay.
